Data taken from PubChem BioAssay (EPA / NIEHS).
Inconclusive results are not listed. Activity calls are given as the source filed them. Rule for the calls, unless noted: active = hit-call score of the fitted dose curve at least 0.9, where 1 is the maximum; inactive = score below 0.9.

What was measured:
[1] = read-out: Monocyte Chemoattractant Protein-1 (MCP1), CCL2 (gene 6347); test: BSK_SAg_MCP1: BioMAP Diversity Plus: SAg Assay for Monocyte Chemoattractant Protein-1 (MCP1) Biomarker Activity (AID 2283090); details: primary human HUVEC with PBMC; actives raise or lower the signal
How it was run: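 MCP-1 levels in the endothelial–PBMC SAg co-culture were quantified by ELISA at 24 h post-dosing; both increases and decreases versus DMSO scored. Cytotoxicity monitored by SRB total protein in parallel cultures.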

[2] = read-out: E-selectin (Homo sapiens) (UniProt P16581); test: BSK_SAg_Eselectin: BioMAP Diversity Plus: SAg Assay for Eselectin Biomarker Activity (AID 2283091); details: primary human HUVEC with PBMC; actives raise or lower the signal
How it was run: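 Human umbilical vein endothelial cells co-cultured with peripheral blood mononuclear cells, SAg system. E-selectin is measured by ELISA 24 h after dosing and fitted bidirectionally against DMSO. Cytotoxicity is checked by SRB staining of parallel cultures.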

[3] = read-out: Monokine induced gamma interferon (MIG), CXCL9 (gene 4283); test: BSK_SAg_MIG: BioMAP Diversity Plus: SAg Assay for Monokine induced gamma interferon (MIG) Biomarker Activity (AID 2283092); details: primary human HUVEC with PBMC; actives raise or lower the signal
How it was run: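 Values reflect bidirectional fitting of ELISA-measured MIG against DMSO vehicle, taken 24 h after dosing of a co-culture of human umbilical vein endothelial cells and peripheral blood mononuclear cells.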

[4] = BSK_SAg_PBMCCytotoxicity: PBMC Cytotoxicity Assessment in the BioMAP Diversity Plus: SAg Assay (AID 2283093); details: primary human HUVEC with PBMC;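 note: PBMC viability measured as Alamar Blue reduction fluorescence at 546/580 nm; fitted both ways against DMSO so a hit may be loss or gain of signal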;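 for AC50: PBMC superantigen activated with SEB plus TSST-1 one hour after compound addition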
How it was run: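 Human umbilical vein endothelial cells co-cultured with PBMC; PBMC (75,000/well) pre-treated with compound 1 h, then activated with SEB and TSST-1 (20 ng/mL final each) for 90 h. Alamar Blue added 6 h, fluorescence 546/580 nm; bidirectional fit versus DMSO.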

[5] = read-out: Interleukin-8 (IL8), CXCL8 (gene 3576); test: BSK_SAg_IL8: BioMAP Diversity Plus: SAg Assay for Interleukin-8 (IL8) Biomarker Activity (AID 2283094); details: primary human HUVEC with PBMC; actives raise or lower the signal
How it was run: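 Human umbilical vein endothelial cells co-cultured with PBMC, stimulated with superantigen; IL-8 measured by ELISA 24 h after chemical dosing. Bidirectional fitting versus DMSO; SRB staining in parallel cultures tracks cytotoxicity.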

[6] = BSK_SAg_Proliferation: Cell Proliferation Assessment in the BioMAP Diversity Plus: SAg Assay (AID 2283095); details: primary human HUVEC with PBMC
How it was run: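 Human umbilical vein endothelial cells co-cultured with PBMC; sulforhodamine B total-protein staining (0.1% SRB after 10% TCA fixation, absorbance 560 nm) at 96 h in sub-confluent culture. Fitted bidirectionally against DMSO.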

[7] = BSK_SAg_SRB: Viability Assessment in the BioMAP Diversity Plus: SAg Assay (AID 2283096); details: primary human HUVEC with PBMC;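 note: cells read one day after compound addition; hits may be either gain or loss of signal compared with DMSO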
How it was run: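 Endothelial/PBMC primary human co-culture; compound 24 h; fix 10% TCA, stain 0.1% SRB, A560; protein content as cytotoxicity proxy; bidirectional curve fit, DMSO = baseline.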

[8] = target: human Caspase 5 (CASP5), CASP5 (gene 838) (UniProt P51878); test: NVS_ENZ_hCASP5: NovaScreen (NVS) Enzymatic Assay for human Caspase 5 (CASP5) (AID 2283137; active = hit-call score of the fitted dose curve at least 0.9, where 1 is the maximum)
How it was run: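 Recombinant human caspase 5 expressed in E. coli, fluorogenic substrate, fluorescence read 2 h after dosing. Single-point 25 uM duplicate screen, then concentration-response to maximum 50 uM for actives; DMSO baseline.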

[9] = target: human Acid Phosphatase 1 (ACP1), ACP1 (gene 52) (UniProt P24666); test: NVS_ENZ_hACP1: NovaScreen (NVS) Enzymatic Assay for human Acid Phosphatase 1 (ACP1) (AID 2283136; active = hit-call score of the fitted dose curve at least 0.9, where 1 is the maximum)
How it was run: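 Recombinant enzyme expressed in Sf9 cells, tested cell-free; activity read by fluorescence with electrophoretic mobility shift separation of substrate and product, 1.5 h after dosing. Primary screen in duplicate at 25 uM, actives then run in concentration series; loss of signal versus DMSO.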

Caspase-3 (Homo sapiens) = Caspase-3 (Homo sapiens) (UniProt P42574); test: NVS_ENZ_hCASP3: NovaScreen (NVS) Enzymatic Assay for human Caspase 3 (CASP3) (AID 2283139; active = hit-call score of the fitted dose curve at least 0.9, where 1 is the maximum)
How it was run: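 Recombinant human caspase-3 from E. coli with a fluorogenic substrate, read by fluorescence 1 h after dosing. Primary screen in duplicate at 25 uM. Actives (for example ≥30% inhibition) rerun as concentration-response up to 50 uM.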

[10] = target: human CYP19A1, CYP19A1 (gene 1588) (UniProt P11511); test: NVS_ADME_hCYP19A1: NovaScreen (NVS) CYP450-related Enzyme Activity (ADME) Assay for human CYP19A1 (AID 2283098; active = hit-call score of the fitted dose curve at least 0.9, where 1 is the maximum)
How it was run: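 Cell-free enzyme assay with recombinant protein and a specific fluorogenic substrate, read by fluorescence intensity 0.5 h after dosing. Primary screen ran in duplicate at 10 uM; actives were retested in concentration series. Loss of signal versus acetonitrile baseline.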

[11] = target: Cytochrome P450 2C19 (Homo sapiens) (UniProt P33261); test: NVS_ADME_hCYP2C19: NovaScreen (NVS) CYP450-related Enzyme Activity (ADME) Assay for human CYP2C19 (AID 2283113; active = hit-call score of the fitted dose curve at least 0.9, where 1 is the maximum;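 for AC50: potency for inhibition seen as loss of fluorescent signal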)
How it was run: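 Cell-free recombinant human CYP2C19 from insect cells, fluorescent substrate; activity read by fluorescence intensity 1 h after dosing. Primary screen in duplicate at 10 uM; actives retested in concentration series. Signal loss versus acetonitrile negative control.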

[12] = target: human AKT serine/threonine Kinase 1 (AKT1), AKT1 (gene 207) (UniProt P31749); test: NVS_ENZ_hAKT1: NovaScreen (NVS) Enzymatic Assay for human AKT serine/threonine Kinase 1 (AKT1) (AID 2283138; active = hit-call score of the fitted dose curve at least 0.9, where 1 is the maximum)
How it was run: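 Recombinant human AKT1 with a specific substrate, product separated by electrophoretic mobility shift, read after 1 h. Compounds at 25 uM in duplicate, then concentration-response up to 50 uM for hits; inhibition relative to DMSO.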

[13] = target: human CYP2A6, CYP2A6 (gene 1548) (UniProt P11509); test: NVS_ADME_hCYP2A6: NovaScreen (NVS) CYP450-related Enzyme Activity (ADME) Assay for human CYP2A6 (AID 2283099; active = hit-call score of the fitted dose curve at least 0.9, where 1 is the maximum)
How it was run: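 Recombinant human CYP2A6 expressed in insect cells, cell-free; fluorogenic substrate turnover read by fluorescence intensity 0.5 h after dosing. Primary screen 10 uM in duplicate, then concentration-response up to 20 uM; acetonitrile as negative control.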

[14] = target: human CYP2C9, CYP2C9 (gene 1559) (UniProt P11712); test: NVS_ADME_hCYP2C9: NovaScreen (NVS) CYP450-related Enzyme Activity (ADME) Assay for human CYP2C9 (AID 2283108; active = hit-call score of the fitted dose curve at least 0.9, where 1 is the maximum)
How it was run: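 Cell-free assay of recombinant human CYP2C9 produced in Sf9 cells, with enzyme activity read by fluorescence intensity 0.75 h after compound addition. Loss of signal versus an acetonitrile negative control indicates inhibition. Primary screen used 10 uM in duplicate; actives were retested in concentration series.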

[15] = target: Cytochrome P450 3A4 (Homo sapiens) (UniProt P08684); test: NVS_ADME_hCYP3A4: NovaScreen (NVS) CYP450-related Enzyme Activity (ADME) Assay for human CYP3A4 (AID 2283110; active = hit-call score of the fitted dose curve at least 0.9, where 1 is the maximum)
How it was run: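 Cell-free assay using insect-cell-expressed human CYP3A4 with a fluorogenic substrate; fluorescence intensity was read 0.33 hour after dosing. Loss of signal relative to acetonitrile vehicle indicated inhibition. Primary single-concentration screen at 10 uM, in duplicate, then concentration series.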

Measured: AC50

Sequence of human Caspase 5 (CASP5), CASP5 (gene 838) (P51878 whole entry, looked up): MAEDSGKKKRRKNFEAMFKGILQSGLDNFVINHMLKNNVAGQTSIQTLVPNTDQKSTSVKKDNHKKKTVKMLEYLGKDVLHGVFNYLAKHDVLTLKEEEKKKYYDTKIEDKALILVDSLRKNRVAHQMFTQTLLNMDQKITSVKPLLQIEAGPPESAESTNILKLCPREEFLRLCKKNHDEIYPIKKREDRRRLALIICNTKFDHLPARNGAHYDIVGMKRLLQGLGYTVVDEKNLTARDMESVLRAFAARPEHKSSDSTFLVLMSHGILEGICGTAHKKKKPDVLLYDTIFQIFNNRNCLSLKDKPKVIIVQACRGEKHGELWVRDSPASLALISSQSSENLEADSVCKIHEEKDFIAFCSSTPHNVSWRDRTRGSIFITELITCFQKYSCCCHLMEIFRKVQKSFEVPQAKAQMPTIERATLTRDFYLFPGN
Sequence of E-selectin (Homo sapiens) (P16581 whole entry, looked up): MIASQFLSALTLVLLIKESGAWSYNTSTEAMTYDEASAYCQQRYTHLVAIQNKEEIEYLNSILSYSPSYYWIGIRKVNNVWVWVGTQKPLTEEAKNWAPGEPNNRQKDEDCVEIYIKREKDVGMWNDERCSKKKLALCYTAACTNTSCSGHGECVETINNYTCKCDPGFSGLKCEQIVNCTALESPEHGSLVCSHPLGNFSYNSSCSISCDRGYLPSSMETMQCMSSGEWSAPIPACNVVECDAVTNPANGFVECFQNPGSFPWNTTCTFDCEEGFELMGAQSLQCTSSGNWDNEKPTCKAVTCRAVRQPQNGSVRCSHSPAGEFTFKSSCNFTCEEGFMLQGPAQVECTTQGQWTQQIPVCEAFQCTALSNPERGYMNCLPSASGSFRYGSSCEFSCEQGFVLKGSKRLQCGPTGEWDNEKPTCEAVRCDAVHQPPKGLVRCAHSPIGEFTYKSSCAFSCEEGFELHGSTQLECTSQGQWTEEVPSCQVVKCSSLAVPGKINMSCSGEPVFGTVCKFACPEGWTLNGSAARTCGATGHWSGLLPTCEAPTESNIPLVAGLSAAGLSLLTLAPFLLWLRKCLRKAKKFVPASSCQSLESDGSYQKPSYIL
Sequence of human AKT serine/threonine Kinase 1 (AKT1), AKT1 (gene 207) (P31749 whole entry, looked up): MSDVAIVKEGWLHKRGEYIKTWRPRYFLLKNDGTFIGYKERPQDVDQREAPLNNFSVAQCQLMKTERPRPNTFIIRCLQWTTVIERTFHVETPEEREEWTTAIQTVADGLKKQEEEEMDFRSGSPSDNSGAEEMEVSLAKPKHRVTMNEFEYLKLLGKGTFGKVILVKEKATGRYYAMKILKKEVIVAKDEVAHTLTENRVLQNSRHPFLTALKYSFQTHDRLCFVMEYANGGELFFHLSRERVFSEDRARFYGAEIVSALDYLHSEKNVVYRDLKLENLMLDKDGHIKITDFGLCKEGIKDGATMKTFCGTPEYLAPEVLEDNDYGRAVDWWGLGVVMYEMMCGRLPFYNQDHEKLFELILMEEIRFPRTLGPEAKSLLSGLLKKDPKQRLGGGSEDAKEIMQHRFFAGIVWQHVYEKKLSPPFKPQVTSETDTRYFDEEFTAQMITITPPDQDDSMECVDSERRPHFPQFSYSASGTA
Sequence of human CYP19A1, CYP19A1 (gene 1588) (P11511 whole entry, looked up): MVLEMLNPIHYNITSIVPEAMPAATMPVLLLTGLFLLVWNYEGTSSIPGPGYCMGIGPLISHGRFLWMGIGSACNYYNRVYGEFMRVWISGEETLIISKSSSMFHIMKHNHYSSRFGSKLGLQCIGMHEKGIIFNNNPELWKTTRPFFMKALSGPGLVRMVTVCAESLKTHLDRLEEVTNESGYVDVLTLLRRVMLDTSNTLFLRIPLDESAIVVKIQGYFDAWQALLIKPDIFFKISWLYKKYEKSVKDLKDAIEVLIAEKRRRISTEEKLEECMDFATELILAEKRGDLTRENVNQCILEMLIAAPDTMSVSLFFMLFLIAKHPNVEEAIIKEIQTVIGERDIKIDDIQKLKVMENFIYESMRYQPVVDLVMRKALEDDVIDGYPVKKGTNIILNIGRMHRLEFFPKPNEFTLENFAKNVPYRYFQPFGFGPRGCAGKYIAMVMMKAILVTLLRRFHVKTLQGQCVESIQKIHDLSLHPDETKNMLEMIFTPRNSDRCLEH
Sequence of Caspase-3 (Homo sapiens) (P42574 whole entry, looked up): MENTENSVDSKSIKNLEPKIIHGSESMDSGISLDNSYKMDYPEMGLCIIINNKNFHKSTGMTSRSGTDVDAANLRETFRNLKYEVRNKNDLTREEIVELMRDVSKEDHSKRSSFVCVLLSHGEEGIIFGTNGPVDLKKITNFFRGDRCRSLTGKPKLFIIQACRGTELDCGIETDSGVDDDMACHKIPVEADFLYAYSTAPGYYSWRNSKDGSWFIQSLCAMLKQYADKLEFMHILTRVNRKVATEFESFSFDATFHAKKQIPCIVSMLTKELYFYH
Sequence of human Acid Phosphatase 1 (ACP1), ACP1 (gene 52) (P24666 whole entry, looked up): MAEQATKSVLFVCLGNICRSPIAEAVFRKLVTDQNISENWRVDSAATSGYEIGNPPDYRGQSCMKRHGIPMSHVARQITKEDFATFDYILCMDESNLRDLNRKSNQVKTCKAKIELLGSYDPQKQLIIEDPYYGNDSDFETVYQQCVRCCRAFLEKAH
Sequence of human CYP2C9, CYP2C9 (gene 1559) (P11712 whole entry, looked up): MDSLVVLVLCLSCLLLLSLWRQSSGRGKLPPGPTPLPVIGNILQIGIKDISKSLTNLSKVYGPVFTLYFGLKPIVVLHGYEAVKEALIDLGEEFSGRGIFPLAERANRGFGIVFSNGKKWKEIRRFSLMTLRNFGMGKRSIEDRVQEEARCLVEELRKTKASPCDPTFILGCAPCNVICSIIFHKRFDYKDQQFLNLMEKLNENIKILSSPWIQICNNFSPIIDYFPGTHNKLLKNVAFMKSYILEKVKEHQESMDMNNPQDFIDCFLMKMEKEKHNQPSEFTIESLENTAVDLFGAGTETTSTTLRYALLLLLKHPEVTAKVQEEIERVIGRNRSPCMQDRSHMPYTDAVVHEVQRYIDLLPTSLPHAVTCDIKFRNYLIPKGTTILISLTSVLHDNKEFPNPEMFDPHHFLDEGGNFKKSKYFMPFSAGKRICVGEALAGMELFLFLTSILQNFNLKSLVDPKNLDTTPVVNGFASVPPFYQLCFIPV
Sequence of human CYP2A6, CYP2A6 (gene 1548) (P11509 whole entry, looked up): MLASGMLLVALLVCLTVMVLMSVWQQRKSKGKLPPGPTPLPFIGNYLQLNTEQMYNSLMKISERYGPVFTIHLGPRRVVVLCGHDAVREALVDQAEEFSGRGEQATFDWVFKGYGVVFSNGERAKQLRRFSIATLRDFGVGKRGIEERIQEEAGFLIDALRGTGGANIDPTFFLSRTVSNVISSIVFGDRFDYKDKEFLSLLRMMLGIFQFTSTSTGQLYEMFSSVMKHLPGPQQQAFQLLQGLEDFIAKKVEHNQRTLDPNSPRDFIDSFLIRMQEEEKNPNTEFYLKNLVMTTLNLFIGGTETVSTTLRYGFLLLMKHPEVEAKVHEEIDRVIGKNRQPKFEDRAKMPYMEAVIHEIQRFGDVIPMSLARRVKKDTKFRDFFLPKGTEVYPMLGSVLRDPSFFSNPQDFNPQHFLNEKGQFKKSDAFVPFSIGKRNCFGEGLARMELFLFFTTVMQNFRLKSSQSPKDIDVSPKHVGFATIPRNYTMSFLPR
Sequence of Cytochrome P450 3A4 (Homo sapiens) (P08684 whole entry, looked up): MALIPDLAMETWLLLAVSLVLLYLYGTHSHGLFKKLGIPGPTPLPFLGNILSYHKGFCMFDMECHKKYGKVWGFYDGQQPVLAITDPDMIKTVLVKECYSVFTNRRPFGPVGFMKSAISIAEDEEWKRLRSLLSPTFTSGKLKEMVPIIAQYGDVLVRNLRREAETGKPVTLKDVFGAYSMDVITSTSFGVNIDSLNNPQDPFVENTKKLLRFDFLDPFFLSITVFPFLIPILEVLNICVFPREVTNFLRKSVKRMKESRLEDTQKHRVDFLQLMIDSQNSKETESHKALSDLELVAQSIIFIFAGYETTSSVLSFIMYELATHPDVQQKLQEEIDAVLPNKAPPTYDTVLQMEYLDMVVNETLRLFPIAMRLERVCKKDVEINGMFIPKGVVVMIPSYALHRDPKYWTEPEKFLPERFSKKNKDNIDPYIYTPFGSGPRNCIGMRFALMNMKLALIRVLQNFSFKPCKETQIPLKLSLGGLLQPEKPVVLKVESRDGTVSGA

COc1cc(-c2nc(NC(=O)c3cc4cc(C)cc(C)c4n3CC(=O)O)sc2CCC2CCCCC2)c(OC)cc1Cl
active: [1] 2.78 µM | [2] 5.48 µM | [3] 4.63 µM | [4] 16.9 µM | [5] 16.9 µM | [6] 3.49 µM | [7] 3.85 µM | [8] 0.91 µM

Cc1ccc(C)c(C)c1
inactive: [1] | [2] | [3] | [4] | [5] | [6] | [7]

CCCCN(CCCC)CCCC
inactive: [1] | [2] | [3] | [4] | [6] | [7]

Cc1ccc2ncccc2c1
inactive: [1] | [2] | [3] | [4] | [5] | [6] | [7] | [9] | [8]

CCCc1cc(=O)[nH]c(=S)[nH]1
inactive: [1] | [2] | [3] | [4] | [5] | [6] | [7] | [9] | Caspase-3 (Homo sapiens)

Cc1c(C(=O)O)c(O)cc2c1C(=O)c1c(O)c([C@@H]3O[C@H](CO)[C@@H](O)[C@H](O)[C@H]3O)c(O)c(O)c1C2=O
not listed: [9] | Caspase-3 (Homo sapiens) | [12] | [13] | [14] | [15]
inactive: all other assays above

CN[C@H]1CC[C@@H](c2ccc(Cl)c(Cl)c2)c2ccc(S(N)(=O)=O)cc21
active: [1] 25.2 µM | [2] 20 µM | [3] 31.2 µM | [4] 20.5 µM | [5] 13.8 µM | [6] 12.4 µM | [7] 28.8 µM

CCCCCCCCCCCCCO
active: [1] 31.5 µM | [2] 36.4 µM | [4] 33.2 µM | [7] 37.5 µM
inactive: [3] | [6]

Cc1cccc([N+](=O)[O-])c1C
inactive: [1] | [2] | [3] | [4] | [6] | [7]
active: [11] 18.6 µM

Cc1ccc(N(C)C)cc1
inactive: [1] | [2] | [3] | [4] | [6] | [7]

COCCOC[C@H](CC1(C(=O)NC2CCC(C(=O)O)CC2)CCCC1)C(=O)Oc1ccc2c(c1)CCC2 (stereo partly specified)
inactive: [2] | [3] | [4] | [5] | [6] | [7]

Cc1nc(-c2ccc3c(c2)CCN(CCC2CCC(NC(=O)/C=C/c4ccc(F)cc4)CC2)CC3)no1 (stereo unspecified)
inactive: [1] | [2] | [3] | [4] | [6] | [7] | [10] | Caspase-3 (Homo sapiens)

C[Si]1(C)O[Si](C)(C)O[Si](C)(C)O[Si](C)(C)O1
inactive: [1] | [2] | [3] | [4] | [6] | [7]

OC[C@@H](O)[C@@H](O)[C@H](O)[C@H](O)CO
inactive: [2] | [3] | [4] | [5] | [6]

CCCCCCCCCCO
inactive: [2] | [3] | [4] | [5] | [6] | [7]

CC(C)(C)c1cc(O)c(C(C)(C)C)cc1O
active: [1] 5.94 µM | [2] 7.31 µM | [4] 8.8 µM | [6] 27.8 µM
inactive: [3] | [7] | [12]

CCCCOC(=O)CCCCCCCCC(=O)OCCCC
inactive: [2] | [3] | [4] | [5] | [6] | [7]

NCC1(Cc2noc(=O)[nH]2)CCCCC1
inactive: [2] | [3] | [4] | [5] | [6] | [7]

CC(C)c1ccc(C(=O)N=C(N)N)cc1S(C)(=O)=O
inactive: [1] | [2] | [3] | [4] | [6] | [7]

CC1=C(/C=C/C(C)=C/C=C/C(C)=C/CO)C(C)(C)CCC1
inactive: [3] | [4] | [7] | [13] | [11] | [12]
active: [1] 20.9 µM | [2] 12.8 µM | [6] 26.1 µM | [14] 18.2 µM | [8] 39.9 µM

CCc1c(C(=O)NN2CCCCC2)nn(-c2ccc(Cl)cc2Cl)c1-c1ccc(Br)cc1
active: [1] 8.24 µM | [2] 12.3 µM | [3] 9.99 µM | [4] 11.8 µM | [6] 7.06 µM | [7] 8.32 µM
inactive: [15] | [11] | [8]
